# Hits are enriched below; roughly 2.9% of the tested compounds scored in any of these assays.
# ZTA counter: counter-screen for EBNA-1 inhibitors: inhibitors of Epstein-Barr virus ZTA. inhibition, % at 11 µM. ZTA-DNA binding, fluorescence polarization. 320,000 tested, 0.15% active. P03206; in the data active = inhibition above about 33%
# PAFAH2 FP inh: PAFAH2 enzyme inhibitors, primary screen, biochemical, fluorescence polarization, human; Platelet-activating factor acetylhydrolase 2, cytoplasmic (Homo sapiens), Q99487; recombinant PAFAH2, FP-rhodamine activity probe; inhibition, % at 3.39 µM; 340,000 tested, 0.99% active; AID 492956, 2010;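 active = inhibition above the mean over all tested compounds plus 3 SD, cut at about 30% in these data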;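 also: inhibitors block probe labeling of enzyme so polarization drops; 0% = enzyme with DMSO and 100% = wells lacking PAFAH2 protein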
# PAFAH1B2 FP inh: PAFAH1B2 enzyme inhibitors, primary screen, biochemical, fluorescence polarization, human; Platelet-activating factor acetylhydrolase IB subunit alpha2 (Homo sapiens), P68402; recombinant PAFAH1B2, FP-rhodamine activity probe; inhibition, % at 3.39 µM; 340,000 tested, 1.2% active; AID 492953, 2010;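 active = inhibition above the mean of all tested compounds plus 3 SD, cut at about 24% in these data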;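 also: 0% = enzyme with DMSO and 100% = wells lacking PAFAH1B2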
# Target sequence (P68402 whole entry, looked up): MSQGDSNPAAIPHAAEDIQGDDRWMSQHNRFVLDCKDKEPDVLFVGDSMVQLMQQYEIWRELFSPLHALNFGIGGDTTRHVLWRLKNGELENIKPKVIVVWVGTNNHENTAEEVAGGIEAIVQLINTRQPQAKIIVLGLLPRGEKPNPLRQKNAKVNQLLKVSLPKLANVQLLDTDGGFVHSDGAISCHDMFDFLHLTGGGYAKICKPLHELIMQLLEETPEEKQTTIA
# pPAFAH inh: pPAFAH enzyme inhibitors, primary screen, biochemical, fluorescence polarization, human | inhibition, % at 3.39 µM | recombinant pPAFAH, FP-rhodamine probe fluorescence polarization | 330,000 tested, 1.5% active | Platelet-activating factor acetylhydrolase (Homo sapiens), Q13093;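 active = inhibition above the mean inhibition across the screen plus 3 SD, cut at about 25% in these data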;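 also: inhibitors block binding of the rhodamine activity-based probe so polarization drops; 0% = enzyme with DMSO and 100% = wells lacking pPAFAH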
# EBNA-1 inh: EBNA-1 DNA-binding inhibitors, primary screen, biochemical, fluorescence polarization. inhibition, % at 14.8 µM. 300,000 tested, 0.34% active. AID 1950, 2009; in the data active = inhibition above about 28%
# PAFAH1B3 FP inh: PAFAH1B3 enzyme inhibitors, primary screen, biochemical, fluorescence polarization, human; Platelet-activating factor acetylhydrolase IB subunit alpha1 (Homo sapiens), Q15102; recombinant PAFAH1B3, FP-rhodamine probe; inhibition, % at 3.39 µM; 340,000 tested, 0.28% active;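 active = inhibition above the screen-wide average of all tested compounds plus 3 SD, cut at about 25% in these data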;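 also: 0% = enzyme with DMSO only and 100% = wells lacking PAFAH1B3 protein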
# Target sequence (Q15102 whole entry, looked up): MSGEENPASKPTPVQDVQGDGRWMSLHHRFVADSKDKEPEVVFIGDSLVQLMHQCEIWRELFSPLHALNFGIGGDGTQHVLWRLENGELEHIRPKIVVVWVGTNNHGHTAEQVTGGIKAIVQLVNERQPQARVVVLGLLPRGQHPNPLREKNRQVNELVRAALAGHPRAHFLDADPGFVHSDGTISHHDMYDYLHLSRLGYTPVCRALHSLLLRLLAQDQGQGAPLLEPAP
# * = called active by the depositor; . = not tested or not shown.
SMILES,ZTA counter,PAFAH2 FP inh,PAFAH1B2 FP inh,pPAFAH inh,EBNA-1 inh,PAFAH1B3 FP inh
CN(C(=O)COc1cc(=O)n(C)c2ccccc12)c1cccc(Cl)c1,4,5,2,28*,2,6
COc1ccc(-c2cc(C(F)F)n3ncc(C(=O)n4ccnc4C)c3n2)cc1,-4,30*,-1,2,3,5
CCc1noc(C)c1C(=O)N1CCC(CCC(=O)Nc2cccc(C)c2)CC1,-12,-1,5,2,0,4
NC(=S)N=Nc1c(O)n(CCCl)c2ccc(Br)cc12,-6,4,32*,2,3,5
CN(C)CC/C=C1\c2ccccc2Sc2ccc(Cl)cc21,2,-1,-2,4,-2,8
O=C1N[C@@H](Cc2ccccc2)COC(=O)[C@@H](Cc2ccc(F)cc2)C/C=C\C[C@@H]1CC(=O)N(CCO)Cc1ccccc1,.,1,41*,9,.,-2
O=C(COC(=O)C12CC3CC(CC(Cl)(C3)C1)C2)N1CCCCC1,.,2,29*,-8,.,13
Cc1ccc(NC(=O)C2CCN(S(=O)(=O)c3ccc4c(c3)OCCO4)CC2)nc1,-2,4,2,-2,-4,-1
CSc1n[nH]c2nc3c(c(=O)n12)C1(CCCCC1)Cc1ccccc1-3,4,44*,91*,6,-1,10
O=C(C=Cc1ccco1)c1ccc([N+](=O)[O-])cc1,.,9,4,.,.,3
CN(Cc1ccccc1)C(=O)COC(=O)c1ccc2ccccc2n1,-5,5,5,25*,5,5
N#CCC(=O)c1ccccc1Oc1ccc(Cl)cc1,3,-7,6,25*,6,3
Cc1cc(=O)[nH]c(SCC(=O)Nc2cc(S(=O)(=O)N3CCCC3)ccc2Cl)n1,-5,6,3,4,8,2
O=S(=O)(c1ccc(NC(=S)N/N=C/c2cccc(Oc3ccccc3)c2)cc1)N1CCOCC1,8,-6,-2,-1,7,-6
CC(CCc1ccccc1)NC(=O)COC(=O)C12CC3CC(CC(Br)(C3)C1)C2 (configuration not stated),10,-6,45*,4,10,7
COc1ccc(/C=C2\SC(=O)N(CCCC(=O)Nc3cc(Cl)ccc3C(=O)O)C2=O)cc1,.,3,38*,-4,.,2
CCN1CCN(S(=O)(=O)c2ccc(Cl)c(C(=O)NC3CCCC3)c2)CC1,-1,6,11,3,10,-5
CCOC(=O)C1=C(COC(=O)c2ccco2)NC(=O)NC1CC (configuration not stated),9,-3,-4,1,.,4
Cc1ccc(-c2nc(-c3cccnc3)sc2CC(=O)O)cc1,1,1,3,0,-2,6
COc1ccc(NC(=O)c2cc([N+](=O)[O-])ccc2N2CCCC2)cc1S(N)(=O)=O,.,4,1,.,.,13
O=C(OCC(=O)N1CCC(c2ccccc2)=N1)c1ccc([N+](=O)[O-])s1,12,21,15,25*,-4,16
Cc1nnc(SCC(=O)c2ccc(Cl)cc2)n(N)c1=O,-2,0,5,-6,-7,9
CCN=c1scc(-c2ccco2)n1/N=C/c1ccc(O)cc1,-2,3,4,2,11,11
O=C(CSc1nnc(COc2ccc(Cl)cc2)o1)NC1CC2CCC1C2 (configuration not stated),-3,2,24*,10,4,5
Cc1ccc(S(=O)(=O)Oc2cccc(/C=N/n3cnnc3)c2)cc1,-11,-9,24*,4,-11,11
SMILES,ZTA counter,PAFAH2 FP inh,PAFAH1B2 FP inh,pPAFAH inh,EBNA-1 inh,PAFAH1B3 FP inh
N/C(=N\OC(=O)c1ccc(Cl)cc1Cl)c1ccc(Cl)cc1,-5,-22,37*,-4,7,7
Nc1ccc(-c2nc3ccc(N)cc3[nH]2)cc1,-5,2,7,4,6,10
O=C(CNCCC1=CCCCC1)Nc1ccc(N2CCCCCC2)cc1,8,11,8,32*,-15,-2
Cc1cc(C(=O)Nc2c(C)nn(Cc3ccccc3Cl)c2C)no1,10,-1,3,26*,10,4
c1ccc(-c2csc3ncnc(NCC4COc5ccccc5O4)c23)cc1 (configuration not stated),-4,-2,5,34*,2,6
O=C(CCN1C(=O)S/C(=C\c2ccccc2)C1=O)NC1CCS(=O)(=O)C1 (configuration not stated),6,2,4,1,0,3
CC(=O)c1ccc(NC(=O)COC(=O)Cc2ccsc2)cc1,.,17,3,10,.,8
O=C(COc1ccccc1[N+](=O)[O-])N/N=C/C=C/c1ccco1,1,10,2,5,6,10
CC(=O)C1=C(O)C(=O)N(Cc2ccccc2)C1c1ccc(Cl)cc1 (configuration not stated),13,7,29*,-3,5,3
O=C(COC(=O)CCC(=O)c1cccs1)Nc1cccc(S(=O)(=O)N2CCOCC2)c1,5,-4,3,8,2,8
CC(NC(=O)c1ccccc1F)C12CC3CC(CC(C3)C1)C2 (configuration not stated),-33,8,27*,6,1,11
COc1ccccc1Cn1c(-c2ccccc2OC)nc2ccccc21,10,-3,-1,27*,-10,1
CCC(=NOCc1ccccc1)C(=O)NNS(=O)(=O)c1ccc(C)cc1,.,10,16,.,.,18
CCCOc1ccc(N2C(=O)CC(N(O)c3ccccc3)C2=O)cc1 (configuration not stated),11,-2,8,8,3,-4
O=C(Nc1ccc([N+](=O)[O-])cc1)c1ccccc1F,-5,-1,-1,0,9,3
O=C(NCC1OCCc2ccccc21)c1ccc(NC(=O)c2ccc(Cl)cc2)cc1 (configuration not stated),1,-8,0,-6,32*,3
O=C(COC(=O)c1ccc(S(=O)(=O)NCc2ccco2)cc1)Nc1ncc(Cl)cc1Cl,23,16,2,25*,20,2
Oc1ccc(/C=N/N2CCN(C3c4ccccc4-c4ccccc43)CC2)cc1O,-7,-6,1,33*,-12,-2
O=C(O)Cc1ccc2c(c1)N(S(=O)(=O)c1cccc(C(F)(F)F)c1)CC(C(=O)O)O2 (configuration not stated),-11,2,27*,-2,3,-5
COc1ccc(C)cc1NC(=O)c1cc(C2CC2)nc2c1c(C)nn2C1CCS(=O)(=O)C1 (configuration not stated),.,2,4,.,.,6

# Screening results as filed in PubChem BioAssay.
